Source: PubChem BioAssay
ANO1 activ = mouse TMEM16A channel activation, primary screen; HEK293 TMEM16A/YFP-H148Q/I152L, iodide quench fluorescence; hits give low values; Q8BHY3; 340,000 tested, 0.3% active; B-score at 10 µM;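 active = fluorescence-ratio B-score plate-corrected deviation score at least 3 library SD below zero, with starting fluorescence score within 5 deviations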;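 note: channel opened by trigger with iodide after compound preincubation; score built on the fluorescence ratio of max minus min over baseline; more negative score means more quench and so TMEM16A activation or potentiation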
TMEM16A inh = mouse TMEM16A channel inhibition, primary screen; HEK293 TMEM16A/YFP iodide influx fluorescence, ionomycin; normalized B-score (activity score, 25-100; higher = stronger inhibition) at 10 µM; 310,000 tested, 1.2% active; AID 588511;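 active = ratio plate-corrected score three or more library SD toward inhibition, starting fluorescence score within five deviations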;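 note: score derived from kinetic fluorescence span divided by baseline fluorescence per well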
Kir21 inh = blocks the mouse Kir2.1 inward-rectifier potassium channel. 310,000 tested, 0.85% active. AID 1672. HEK293-Kir2.1, FluxOR thallium flux fluorescence; hits give low values. P35561. B-score at 10 µM;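 active = fluorescence ratio B-score at or below minus 3 SD of library scores, with starting-brightness B-score within 2 SD, cut at about -4.2 in these data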;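 note: channel flux triggered by added potassium and thallium sulfate stimulus; B-score of peak minus minimum fluorescence over baseline after thallium stimulus; more negative B-score means stronger Kir2.1 block with less thallium influx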
Target sequence (P35561 whole entry, looked up): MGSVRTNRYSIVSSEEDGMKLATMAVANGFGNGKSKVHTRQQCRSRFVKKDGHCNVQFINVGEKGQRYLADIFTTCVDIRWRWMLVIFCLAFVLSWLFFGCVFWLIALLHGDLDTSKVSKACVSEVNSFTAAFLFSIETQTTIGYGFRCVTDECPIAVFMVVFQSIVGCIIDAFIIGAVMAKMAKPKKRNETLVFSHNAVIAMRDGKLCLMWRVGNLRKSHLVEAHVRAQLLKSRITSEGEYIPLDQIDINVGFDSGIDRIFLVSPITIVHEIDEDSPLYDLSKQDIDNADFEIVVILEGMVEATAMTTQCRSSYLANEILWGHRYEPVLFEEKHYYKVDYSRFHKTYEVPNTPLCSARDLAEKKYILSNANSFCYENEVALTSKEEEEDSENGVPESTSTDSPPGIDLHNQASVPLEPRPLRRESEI
GPR7 antagonist = blocks human GPR7 receptor signaling | P48145 | inhibition, % at 4.4 µM | 290,000 tested, 1.1% active | GPR7-expressing cells, fluorescence antagonist assay; in the data active = inhibition above about 16%, passing the limit was not always enough;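 note: cells stimulated with the agonist NPW; 0% = agonist with vehicle and 100% = vehicle without agonist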
CHT PAM = allosteric activators of human choline transporter CHT | Q9GZV3 | CHT-expressing cells, membrane potential dye, choline EC20; hits give high values; LV-AA mutant CHT in HEK293 cells | B-score at 10 µM | 310,000 tested, 0.49% active;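 active = initial fluorescence not abnormally high and integrated response B-score, plate-corrected, over 3 SD above library mean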
CHT block = inhibits the human high affinity choline transporter; B-score at 10 µM; 310,000 tested, 0.86% active; Q9GZV3; CHT-expressing cells, membrane potential dye, choline response; hits give low values;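 active = B-score over 3 SD under the library average, and starting fluorescence ratio not unusually high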;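 note: choline stimulus applied at its EC90 after an EC20 pre-addition; B-score computed on integrated fluorescence ratio after choline addition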
CHT act confirm = human CHT activation, confirmatory screen. activation, % at 10 µM. shares compounds with CHT PAM. 2,500 tested, 91% active. CHT-expressing cells, membrane potential dye fluorescence (FDSS); % of choline EC20–EC90 response window; HEK293 expressing CHT LV-AA mutant; choline added at its EC20;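 active = primary screen active, with duplicate mean activation above negative control mean plus 3 SD, cut at about 11% in these data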
HEK293 MP dye = CHT activator counter-screen hit in parental HEK293 cells | membrane potential dye fluorescence (FDSS); measured after EC20 choline addition | 2,500 tested, 62% active | shares compounds with CHT PAM | ratio readout change at 10 µM, hits read low;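 active = duplicate-averaged ratio beyond 3 SD from buffer wells, up or down, though filed actives are nearly all decreases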
Numbers without * were called inactive; i = inactive; x = no result shown. This is a sample that favours compounds with a hit; in the whole collection about 3.7% have one here.

SMILES	ANO1 activ	TMEM16A inh	Kir21 inh	GPR7 antagonist	CHT PAM	CHT block	CHT act confirm	HEK293 MP dye
Cc1cc(OCC(=O)NC2CC(C)(C)NC(C)(C)C2)c2c(C)c(C)c(=O)oc2c1	i	i	-0.05	-2	9.2*	i	49*	-48*
O=C(Cc1ccccc1)Nc1ccc(Br)c(Cl)c1	i	i	0.33	2	i	i	x	x
Cn1c(=O)c2c(nc(SCCN3CCOCC3)n2C)n(C)c1=O	i	i	0.87	12	i	i	51*	-51*
CC(C(=O)O)N1C(=O)/C(=C/c2cccn2C)SC1=S (stereo unspecified)	i	i	x	0	i	i	x	x
COc1ccccc1CC(=O)NC1CCCc2ccccc21 (stereo unspecified)	i	i	-3.9	-5	i	i	x	x
O=C(Nc1cccc2c1C(=O)NC2=O)c1ccccc1[N+](=O)[O-]	i	i	-1	-13	i	i	x	x
Cc1ccc(Nc2nc(-c3c(C)nc4ncccn34)cs2)cc1	i	i	0.95	17	6.7*	i	29*	i
Cc1cc(C)c(-n2c(O)c(C=NCCN3CCOCC3)c(=O)[nH]c2=O)c(C)c1	i	i	0.01	-9	9.8*	i	17*	i
COc1ccc(C(=O)CN2CCN(c3cc(C)nc4ccccc34)CC2)cc1	i	i	-0.24	-3	8.5*	i	64*	-78*
Cc1onc(-c2ccccc2)c1NC(=O)N(CCC#N)Cc1cccs1	i	i	1	-12	i	i	x	x
CC(O)CNC(=O)Cc1cc(=O)[nH]c(=O)[nH]1 (stereo unspecified)	i	i	-1.7	-1	i	i	x	x
Cc1cc(/C=N\NC(=O)CC(=O)NC2CCCCC2)c(C)n1-c1cccc(Cl)c1Cl	i	i	0.36	-5	12*	i	23*	i
CCN(CC)c1nc(N2CCN(C)CC2)nc2ccccc12	i	i	0	-15	i	i	60*	-58*
Cc1cc[n+](-c2ccccc2)c2ccccc12	i	i	-0.01	0	7*	i	32*	-44*
Cn1c(N)c(C#N)c2c(c1=S)COC(C)(C)C2	i	i	3.8	-4	i	i	x	x
CNc1cc(C)nc(N2CCOCC2)n1	i	i	0.95	-1	i	i	53*	-43*
COc1ccc(C(C)=O)cc1CSc1nc2ccccc2c(=O)n1-c1ccccc1C	i	i	-0.79	18	i	i	25*	i
COc1ccc(CNC(=O)c2cc(-c3ccco3)on2)cc1	i	i	0.02	-10	i	i	x	x
CC1(C)CC(N2CCCC2)=CC(=[N+]2CCCCC2)C1	i	i	-2.8	-3	i	i	x	x
O=C(c1ccco1)N(CCC(c1ccccc1)c1ccco1)Cc1ccccc1 (stereo unspecified)	i	i	-1	0	6.4*	i	40*	i
Cc1c(OCc2ccc(C(=O)O)o2)ccc2c3c(c(=O)oc12)CCC3	i	i	0.3	-9	i	i	39*	-25*
CCOc1ccccc1Cn1c(=O)oc2ccc(C)cc21	i	i	x	-6	i	i	x	x
CCn1cc(C(=O)OC(C)C(=O)Nc2c(C)n(C)n(-c3ccccc3)c2=O)c(=O)c2ccc(C)nc21 (stereo unspecified)	i	x	x	-7	x	x	x	x
Nc1cc(=O)[nH]c(SCC(=O)NC2CCCCCCC2)n1	i	x	x	x	x	x	x	x
CC1(C)CC(N2CCCC2)=CC(=[N+]2CCCC2)C1	i	i	0.45	-11	8.6*	i	58*	-34*
SMILES	ANO1 activ	TMEM16A inh	Kir21 inh	GPR7 antagonist	CHT PAM	CHT block	CHT act confirm	HEK293 MP dye
CCN1CCN(c2ccc(S(=O)(=O)N3CCCCC3)cc2NC(=O)Cc2ccc(OC)cc2)CC1	i	i	-1.6	3	i	i	39*	-36*
COc1ccc(Cl)cc1NC(=O)CN(C)C(=O)c1n[nH]c2ccccc12	i	i	2.1	x	i	i	x	x
Cc1cc(N2CCOCC2)c2c(N)c(C)cc(C)c2n1	i	i	x	-20	12*	i	58*	-78*
COc1cccc(NC(=O)CCC2CCN(C(=O)c3cncs3)CC2)c1	i	i	1.1	12	i	i	x	x
Cc1ccc(-c2nnc(CN3CCCCC3C)o2)cc1 (stereo unspecified)	i	i	-0.02	-3	i	i	x	x
CN1CCc2c(sc(NC(=O)c3ccc(S(=O)(=O)N4CCOCC4)cc3)c2C(N)=O)C1	i	i	-2.9	4	6.6*	i	67*	-63*
Cc1cc2c3c(ccc(C)c3n1)N=CN2c1ccccc1	i	i	-0.53	-16	i	i	49*	-60*
CC(CC(=O)OCC(=O)Nc1ccc2[nH]c(=O)[nH]c2c1)c1ccccc1 (stereo unspecified)	i	x	x	x	x	x	x	x
CCOC(=O)c1c(N=CN(C)C)c2cc([N+](=O)[O-])cnc2n1C	i	i	0.35	-14	i	i	38*	-46*
N#CC1=C(N)Nc2nc3ccccc3n2C1c1ccc(Cl)cc1 (stereo unspecified)	i	i	-0.03	-1	i	i	x	x
CCCCN(CCCNC(=O)C1CCN(C(=O)c2cc3sccc3n2C)CC1)Cc1ccccc1	i	i	-0.94	14	10*	i	60*	-29*
O=C(O)CCCNc1c(C(=O)Nc2ccc(Cl)cc2)cc([N+](=O)[O-])cc1[N+](=O)[O-]	i	i	-3.3	-14	i	i	x	x
COc1ccc(NC2CCCN(C(=O)c3ccc4nc(C)c(C)nc4c3)C2)cc1OC (stereo unspecified)	i	i	-1.8	-6	i	i	x	x
Cc1cc(N2CCN(CC(O)C(F)(F)F)CC2)c2ccccc2n1 (stereo unspecified)	i	i	0.18	11	i	i	72*	-72*
CC(=O)N1CCc2cc(S(=O)(=O)N3CCCCCC3)ccc21	i	i	0	-5	i	i	x	x
c1cncc(Nc2nc(-c3ccncc3)cs2)c1	i	i	1.8	-6	7.5*	i	46*	-49*
CCOC(=O)C(C)Sc1cc(CS(=O)(=O)c2ccccc2)nc(-c2ccccc2)n1 (stereo unspecified)	i	i	-0.01	6	7.7*	i	6	i
